Compound activity (PubChem)
MITF TRPM1 HTS = activators of MITF-driven TRPM1 promoter reporter, primary screen, cell-based, SK-MEL-5, luciferase, single point; 0.75% of 300,000 active; AID 588334, 2011; activation, % at 12.5 µM; SK-MEL-5 TRPM1-promoter luciferase, 24 h; % of positive control, neutral wells = 0;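 active = mean activation of at least 80% with every replicate also reaching 80%; inconclusive = mean reaches 80% but some replicate falls short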
F508del corr = F508del CFTR correction, initial screen, CFBE line, single point; CFBE cells, YFP halide quenching; stimulated with forskolin plus potentiator P3; % fluorescence drop versus neutral controls; activity (quench increase), % at 7.58 µM; 0.36% of 350,000 active;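 active = mean added fluorescence quench of at least 8% versus neutral control, with both replicates also reaching 8%; inconclusive = only one of the mean or replicate conditions met; inactive = mean below 8% and not both replicates reaching 8%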;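 also: cells transiently co-express mutant CFTR-F508del with the halide-sensitive YFP; corrector assay measuring rescue of mutant channel to the surface after 24 h compound exposure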
Wnt bcat act = Wnt/beta-catenin pathway activators, primary screen, cell-based, plate reader, single point; Wnt/beta-catenin reporter cell assay, activator; activation, % at 9.35 µM; 1.2% of 300,000 active; AID 743398, 2014; in the data active = activation above about 30%, passing the limit was not always enough; inconclusive = no clear call, values can overlap the other calls
INS-1E GSIS act = GLuc luminescence reporter in INS-1E cells, primary screen for activators of glucose-dependent secretion of insulin; INS-1E GLuc reporter insulin secretion, 2-3 h; activation, % at 16.6 µM; 0.61% of 370,000 active; AID 743287, 2014;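 active = lowest replicate activation of at least 40%, so every replicate reaches that level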
HIV Env fusion = inhibitors of HIV-1 Env-driven cell-cell fusion, primary screen, HeLa-JRFL effector, CEM21 target cells, luciferase. inhibition, % at 12.3 µM. 1.1% of 360,000 active. AID 651610, 2012;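 active = mean replicate inhibition score of at least 50 and every replicate individually at or above 50; inconclusive = only one of the two criteria met; inactive = mean below 50 and not all replicates reaching 50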
Hits are given with their value; 0 = inactive; ? = inconclusive; - = no result given; [ ] = another dose, or the depositor's remark. In the library only some 2.7% were active in any assay of this set; here they are far more common.

SMILES	MITF TRPM1 HTS	F508del corr	Wnt bcat act	INS-1E GSIS act	HIV Env fusion
CCc1ccc(Nc2ncc3c(n2)CC(C)CC3=O)cc1 (stereo unspecified)	107	0	0	0	0
CC(=O)c1ccc(NC(=O)CSc2nnc(Cn3cnc4ccccc43)o2)cc1	0	0	0	0	0
O=C(C[C@@H]1C[C@H]2c3cc(NC(=O)c4ccc5c(c4)OCO5)ccc3O[C@H]2[C@@H](CO)O1)NCc1cccnc1	-	0	-	0	0
COc1cc(Cl)ccc1OCc1cc(C(=O)N2CCN(C)C(=O)[C@@H]2C)no1	-	0	43	0	0
CCOC(=O)c1c(NC(C)=O)sc2c(OCC(O)CNC(C)(C)C)c(Br)ccc12 (stereo unspecified)	0	-	0	44.9	0
Cc1cccc2cc(/C=N/Nc3ccc(C(=O)O)cc3)c(Cl)nc12	153	0	38	0	0
O=C(C1CC1)N1CCN(c2nc3ccccc3s2)CC1	87	-	31	-	0
CC(Cc1ccccn1)NC(=O)c1ccc(OC2CCN(CCc3ccccc3)CC2)cc1 (stereo unspecified)	0	0	0	0	0
COc1cc(C2CC(=O)c3c([nH]c(C(=O)OCCOC(C)C)c3C)C2)cc(OC)c1OC (stereo unspecified)	0	0	0	0	55
CCC(=O)N1[C@@H](CO)[C@@H](c2ccc(-c3ccc(C#N)cc3)cc2)C12CN(C(C)=O)C2	-	0	-	0	-
COCc1cn(CC[C@@H]2CC[C@H](NC(=O)Cc3cccnc3)[C@@H](CO)O2)nn1	-	0	-	0	0
COc1ccc(NC(C)=O)cc1NC(=O)CSc1nnc(C2CCCCC2)n1N	0	0	0	0	0
O=C(N/N=C/c1ccccc1[N+](=O)[O-])c1cccs1	-	0	45.2	0	0
CC1=NN(c2ccccc2)C(=O)C1N=Nc1ccccc1 (stereo unspecified)	0	0	56.6	0	0
CCOc1ccc(NC(=O)c2cc3ccccc3cc2OC)cc1	0	0	0	0	0
CCn1c(C(=O)OC)cc2c1ccn2-c1ccc(F)cc1	120.5	-	84.1	-	0
Cc1nc(C)c(-c2ccc(SCC(=O)Nc3ccc(C)c(Cl)c3)nn2)s1	0	0	0	41	0
COc1cc(OC)c(NC2c3ccccc3C(=O)N2c2cc(C)ccn2)cc1Cl (stereo unspecified)	-	0	38.5	-	0
COc1cc(/C=C/c2ccccc2)cc(OC)c1	96	0	0	0	0
Cc1noc(C)c1NC(=O)Nc1ccc2c(c1)C(=O)N([C@@H](C)CO)C[C@H](C)[C@H](CN(C)C(=O)Nc1ccc(C(F)(F)F)cc1)OCCCC[C@H](C)O2	-	0	-	0	0
Cc1ccc(S(=O)(=O)N(C)C[C@@H]2Oc3ccc(NS(=O)(=O)c4ccccc4)cc3CC(=O)N([C@@H](C)CO)C[C@@H]2C)cc1	-	0	-	0	0
CCCCc1ccc(NC(=O)c2cnccn2)cc1	0	0	0	0	0
COc1cc(OC)c2c(-c3cccc(-c4ccc(C(C)=O)cc4)c3)cc(=O)oc2c1	0	-	-	-	-
Cc1nc(N2CCN(c3ccccc3)CC2)nc2c1C(=O)CC(C)C2 (stereo unspecified)	0	-	0	0	0
CCOC(=O)C1=C(COC(=O)/C=C/c2ccc(OC)c(OC)c2)NC(=O)NC1C (stereo unspecified)	0	0	0	0	0
SMILES	MITF TRPM1 HTS	F508del corr	Wnt bcat act	INS-1E GSIS act	HIV Env fusion
COCC#Cc1cnc2c(c1)C(=O)N([C@@H](C)CO)C[C@@H](C)[C@H](CN(C)Cc1ccc(F)cc1)O2	-	0	-	0	0
COc1ccc(CNC(=O)CC2C(=O)NCCN2C2Cc3ccccc3C2)cc1 (stereo unspecified)	0	0	0	0	61.3
Cc1ccc(S(=O)(=O)Nc2ccc3c(c2)C(=O)N([C@H](C)CO)C[C@H](C)[C@H](CN(C)S(=O)(=O)c2ccc(C)cc2)O3)cc1	-	0	-	0	0
Cc1nc2ccccc2c(=O)n1CCCN1CCOCC1	0	0	0	40	0
COc1ccc(C=O)cc1Cn1cnc2c(cnn2C)c1=O	0	0	0	0	0
COc1ccc(COC[C@@]23Oc4ccccc4[C@@H](NC(=O)N2C)[C@H]3COC(=O)c2ccc([N+](=O)[O-])cc2)cc1	-	0	-	-	0
COc1ccc(CCNC(=O)c2ccc(N(C)S(=O)(=O)c3ccc(C)cc3)cc2)cc1OC	0	0	0	0	0
C[C@H]1CN([C@@H](C)CO)C(=O)Cc2cc(NC(=O)Nc3ccc4c(c3)OCO4)ccc2O[C@H]1CN(C)S(=O)(=O)c1ccccc1	-	0	-	0	63[16.7 µM]
Cc1nn(CCCC(=O)NCc2ccc(Cl)cc2)c(C)c1[N+](=O)[O-]	0	-	0	0	0
O=C(c1ccccc1F)N1CC2(C1)[C@H](c1ccccc1)[C@H](CO)N2CC1CCCC1	-	0	-	0	-
CC(C)c1ccc(OCC(=O)N2CCCCCC2)c(Br)c1	0	-	43	0	0
COc1ccc(S(=O)(=O)N(C)C[C@@H]2OCCCC[C@H](C)Oc3ccc(NS(=O)(=O)c4c(C)noc4C)cc3C(=O)N([C@H](C)CO)C[C@H]2C)cc1	-	0	-	0	0
O=C(COC(=O)c1cc2ccccc2cc1O)NC1CCCCC1	-	0	0	0	0
CC1CC1C(=O)Nc1cc(C(F)(F)F)ccc1N1CCOCC1 (stereo unspecified)	0	0	0	48	0
O=C(NC1CCCC1)C(c1ccccc1)n1c(Cc2cc(F)cc(F)c2)nc2ccccc21 (stereo unspecified)	-	0	0	0	71
Cc1cc2oc(=O)cc(COC(=O)c3n[nH]c4ccccc34)c2cc1C	92.0	-	-	0	-
Cc1ccc(CNc2ccc3c(c2)ncn3C)cc1	0	-	41	0	0
CCN(CC)C(=O)C1CCN(Cc2cn(C)nc2-c2ccc(Oc3ccccc3)cc2)CC1	0	-	54	0	0
Cc1ccc2c(c1)COc1c3ccc(C(=O)N4CCCCC4)cc3nn1-2	?	0	0	0	0
CN1C(=O)c2cc(NC(=O)NC3CCCC3)ccc2OC[C@H]2O[C@H](CC(=O)NCC3CC3)CC[C@H]21	-	0	-	0	0
CN(C)c1ccc(NC(=S)N2CCN(c3ncc(C(F)(F)F)cc3Cl)CC2)cc1	0	0	51.9	0	0
Cc1cc(C)n2nc(SCN3C(=O)c4ccccc4C3=O)nc2n1	84.1	0	0	0	-
CCOC(=O)CNC(=O)CSc1ncnc2c1cnn2-c1ccc(OC)cc1	0	-	-	0	-
CN(C)C(=O)[C@@H]1[C@@H](CO)[C@@H]2Cn3c(ccc(-c4ccccc4F)c3=O)[C@@H]2N1C(=O)c1cnccn1	-	0	-	0	-
CCn1c(O)c(/C=C2\C=Nc3ccccc32)sc1=O	0	-	39	0	0
SMILES	MITF TRPM1 HTS	F508del corr	Wnt bcat act	INS-1E GSIS act	HIV Env fusion
C[C@H](CO)N1C[C@H](C)[C@H](CN(C)C(=O)NC2CCCCC2)Oc2ncc(-c3cc4ccccc4o3)cc2C1=O	-	8.7	-	0	-
COc1ccc(NC(=O)N(C)C[C@@H]2OCCCC[C@@H](C)Oc3ccc(NS(=O)(=O)c4ccc(F)cc4)cc3C(=O)N([C@H](C)CO)C[C@@H]2C)cc1	-	0	-	0	0
COc1ccc(S(=O)(=O)N(C)C[C@@H]2Oc3cc(C#CC4CC4)ccc3S(=O)(=O)N([C@@H](C)CO)C[C@@H]2C)cc1	-	0	-	0	0
C[C@H](O)C#Cc1cnc2c(c1)C(=O)N([C@@H](C)CO)C[C@@H](C)[C@H](CN(C)C(=O)c1ccccc1)O2	-	0	-	0	0
COCC#Cc1ccc(CC[C@H]2O[C@H]3CC[C@H](CO)O[C@H]3C[C@@H]2n2cc(C3(O)CCCC3)nn2)cc1	-	0	-	-	-
Cc1cc(CN(C)C(=O)CC2C(=O)NCCN2Cc2c(F)cccc2Cl)n[nH]1 (stereo unspecified)	0	0	0	0	64.7
CC1CCN(C(=O)c2cc3c(ccc4ccccc43)o2)CC1	0	0	33	0	0
